Assay results: PubChem BioAssay (Tox21)
Records with an inconclusive call do not appear. Active and inactive are the calls of the source. Unless noted, calls come from the whole dose curve; as a rule, active = well fitted curve in the direction sought with a large enough effect in the repeat runs; inconclusive = weak or mixed curves; inactive = no such curve, though single readings can be large; an effect the other way counts as inactive or inconclusive.

Assays:
[1] = qHTS assay to identify small molecule antagonists of the estrogen receptor beta (ER-beta) signaling pathway - cell viability counter screen (AID 1259382);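 note: HEK293T cells carrying ER-beta-UAS-bla reporter stimulated with estradiol; series mostly up to about 92 µM; nearly all actives have a fitted effect of over 55% in size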
Method in brief: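 ER-beta-UAS-bla HEK293T cells in 2% charcoal-stripped FBS medium, treated with compound plus 1 nM 17-beta-estradiol for 16 h at 37C. Viability read by CellTiter-Glo luminescence after 30 min at room temperature in the same wells.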

[2] = qHTS assay to identify small molecule agonists of the estrogen receptor alpha (ER-alpha) signaling pathway in the presence of an antagonist - cell viability counter screen (AID 1259386);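 note: cells exposed to compounds for 22 h at 37 °C before the viability read; nearly all actives have a fitted effect of over 30% in size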; note: potency is the fitted concentration of half-maximal effect
Method in brief: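 Cell viability in VM7Luc4E2 cells (endogenous full-length ER-alpha) measured by CellTiter-Fluor fluorescence in the same wells as the luciferase screen. Cells pre-cultured 5 days in charcoal-stripped serum, then treated 22 h with compounds at 15 concentrations plus 10.0nM ICI-182,780.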

[3] = molecular target: Progesterone receptor (Homo sapiens) (UniProt P06401); assay: qHTS assay to identify small molecule agonists of the progesterone receptor (PR) signaling pathway (AID 1346784; calls by dose curve; note: nearly all actives have a fitted effect of over 30% in size)
Method in brief: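 Compounds were tested for PR agonism in HEK 293T cells bearing a beta-lactamase gene under UAS control. Treatment lasted 16 hr at 37C; signal came from fluorescence of a FRET substrate.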

[4] = molecular target: Progesterone receptor (Homo sapiens) (UniProt P06401); assay: qHTS assay to identify small molecule antagonists of the progesterone receptor (PR) signaling pathway (AID 1346795; active = well fitted inhibition curve with a large enough effect in the signal ratio in the repeat runs, not every such curve was filed as active; the % refers to the signal ratio)
Method in brief: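 In HEK293T cells bearing the PR-UAS-bla reporter, compound effects on promegestone-driven (1 nM) beta-lactamase expression are assessed after 16 hr using a fluorescent FRET substrate incubated 2 hr at room temperature.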

[5] = qHTS assay to identify small molecule antagonists of the progesterone receptor (PR) signaling pathway - cell viability counter screen (AID 1346798); note: series mostly up to about 92 µM; nearly all actives have a fitted effect of over 50% in size
Method in brief: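 Following a 4 hr attachment, PR-UAS-bla HEK293T cells in charcoal-stripped FBS medium were exposed to compounds with R5020 for 16 hr; CellTiter-Glo was added and luminescence read after 30 min at room temperature.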

[6] = qHTS assay to identify small molecule agonists of the progesterone receptor (PR) signaling pathway - cell viability counter screen (AID 1346799; calls by dose curve; note: nearly all actives have a fitted effect of over 45% in size)
Method in brief: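 Here, 3,000 PR-UAS-bla HEK293T cells per well were treated with compounds for 16 hr after a 6 hr preincubation at 37C and 5% CO2; cell viability is the CellTiter-Glo luminescence signal.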

[7] = qHTS assay to identify small molecule antagonists of the TGF-beta/Smad signaling pathway - cell viability counter screen (AID 1346824); note: nearly all actives have a fitted effect of over 50% in size
Method in brief: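 SBE-bla HEK 293T cells, incubated overnight, then compound plus 0.25 ng/mL TGF-beta1 (stock added) for 5 hr at 37 C. Viability was read in the same wells by CellTiter-Glo luminescence after 30 min at room temperature.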

[8] = qHTS assay to identify small molecule agonists of the TGF-beta/Smad signaling pathway - cell viability counter screen (AID 1346829); note: top concentration of the series differs between compounds; nearly all actives have a fitted effect of over 45% in size
Method in brief: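 CellTiter-Glo luminescence readout; SBE-bla HEK 293T cells, overnight plating, compound 5 hr at 37 C/5% CO2, then bla substrate 2 hr RT, then CellTiter-Glo 30 min RT.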

[9] = qHTS assay to identify small molecule agonists of the TGF-beta/Smad signaling pathway (AID 1346859; active = well fitted activation curve with a large enough effect in the signal ratio in the repeat runs, not every such curve was filed as active; the % refers to the signal ratio; note: series mostly up to about 77 µM)
Method in brief: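 Each well held 4,000 SBE-bla HEK 293T cells incubated overnight before compound addition; 5 hr later the cleavable FRET substrate went on for 2 hr at room temperature, and fluorescence was read at two emissions.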

[10] = molecular target: Thyrotropin-releasing hormone receptor (Homo sapiens) (UniProt P34981); assay: qHTS assay to identify small molecule antagonists of the thyrotropin-releasing hormone receptor (TRHR) signaling pathway (AID 1346877; active = well fitted inhibition curve with a large enough effect in the repeat runs, not every such curve was filed as active; note: series mostly up to about 51 µM)
Method in brief: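 TRHR-expressing HEK293 cells loaded with calcium dye for 2 h at 37 C; compounds pre-incubated 5 min at room temperature before TRH challenge at 1 nM final. Intracellular calcium fluorescence read kinetically for 3 min; 15 concentrations in triplicate.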

[11] = molecular target: Thyrotropin-releasing hormone receptor (Homo sapiens) (UniProt P34981); assay: qHTS assay to identify small molecule agonists of the thyrotropin-releasing hormone receptor (TRHR) signaling pathway (AID 1346891; calls by dose curve; note: series mostly up to about 58 µM)
Method in brief: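 Screening of agonists relied on calcium signalling in HEK293 cells expressing human TRHR: dye loading 2 h at 37 °C preceded compound addition and a 3-min fluorescence time course.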

[12] = Human pregnane X receptor (PXR) small molecule agonists, qHTS cell viability counter screen (AID 1346977); note: nearly all actives have a fitted effect of over 50% in size
Method in brief: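 Tox21 qHTS format; PXR-Luc HepG2, 2,000/well, charcoal-stripped FBS 5%. Cpd exposure 24hr. Read: CellTiter-Fluor fluorescence, multiplexed with luciferase.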

[13] = Caspase-3/7 induction in HepG2 cells by small molecules, qHTS assay (AID 1346978); note: nearly all actives have a fitted effect of over 15% in size
Method in brief: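 Wild-type HepG2 cells, 2,000/well, settled 5 hr at 37 C and 5% CO2, then compound-treated for 17 hr; caspase-3/7 activity read by luminescent Caspase-Glo 3/7 after 30 min at room temperature.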

[14] = Caspase-3/7 induction in CHO-K1 cells by small molecules, qHTS cell viability counter screen (AID 1346979); note: nearly all actives have a fitted effect of over 35% in size; note: potency is the fitted concentration of half-maximal effect
Method in brief: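 CellTiter-Fluor viability check, qHTS format: wild-type CHO-K1, 16hr compound treatment, 1hr reagent incubation, fluorescence read.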

[15] = Caspase-3/7 induction in CHO-K1 cells by small molecules, qHTS assay (AID 1346980); note: nearly all actives have a fitted effect of over 15% in size
Method in brief: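 Wild-type CHO-K1 cells exposed to compounds for 17hr at 37 C, 5% CO2. Caspase-3/7 activity then measured by Caspase-Glo 3/7 luminescence after 30min at room temperature.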

[16] = Caspase-3/7 induction in HepG2 cells by small molecules, qHTS cell viability counter screen (AID 1346981); note: nearly all actives have a fitted effect of over 30% in size; note: potency is the fitted concentration of half-maximal effect
Method in brief: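 Wild-type HepG2 cells, 2,000/well, settled 5 hr at 37 C, 5% CO2 before compound addition. Viability read by CellTiter-Fluor fluorescence, reagent added after 16 hr compound exposure, then 1 hr at 37C, in the same wells as the caspase read.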

[17] = qHTS assay to identify small molecule agonists or antagonists of the thyroid stimulating hormone receptor (TSHR) signaling pathway - wild type cell line counter screen (AID 1259384; calls by dose curve)
Method in brief: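 Wild-type Hek293 cells, 800/well, 18 h at 37C, then compound with Ro20-1724 for 30 min RT. cAMP by HTRF (cAMP-d2/anti-cAMP cryptate), 1 h RT, fluorescence read. 15 concentrations, triplicates.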

[18] = molecular target: Thyrotropin receptor (Homo sapiens) (UniProt P16473); assay: qHTS assay to identify small molecule antagonists of the thyroid stimulating hormone receptor (TSHR) signaling pathway (AID 1259385; calls by dose curve; note: nearly all actives have a fitted effect of over 20% in size)
Method in brief: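 TSHR-HEK293 cells (800/well) plated 18 h, then compounds with Ro20-1724 and TSH at 1.5 ng/mL final, 30 min at room temperature. cAMP quantified by HTRF (cAMP-d2/anti-cAMP-cryptate, 1 h); 15 concentrations in triplicate.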

Measured: Potency

Chain of Thyrotropin-releasing hormone receptor (Homo sapiens) (P34981 whole entry, looked up): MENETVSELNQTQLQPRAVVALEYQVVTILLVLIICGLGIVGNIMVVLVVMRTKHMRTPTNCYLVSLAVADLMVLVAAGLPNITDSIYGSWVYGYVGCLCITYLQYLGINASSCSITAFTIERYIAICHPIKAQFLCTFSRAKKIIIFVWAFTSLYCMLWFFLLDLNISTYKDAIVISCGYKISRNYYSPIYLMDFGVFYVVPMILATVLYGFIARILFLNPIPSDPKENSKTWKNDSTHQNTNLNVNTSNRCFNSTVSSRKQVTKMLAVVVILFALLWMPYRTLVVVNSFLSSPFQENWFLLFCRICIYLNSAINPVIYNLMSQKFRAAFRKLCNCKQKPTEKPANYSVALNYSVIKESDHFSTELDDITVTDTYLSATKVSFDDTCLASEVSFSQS
Chain of Progesterone receptor (Homo sapiens) (P06401 whole entry, looked up): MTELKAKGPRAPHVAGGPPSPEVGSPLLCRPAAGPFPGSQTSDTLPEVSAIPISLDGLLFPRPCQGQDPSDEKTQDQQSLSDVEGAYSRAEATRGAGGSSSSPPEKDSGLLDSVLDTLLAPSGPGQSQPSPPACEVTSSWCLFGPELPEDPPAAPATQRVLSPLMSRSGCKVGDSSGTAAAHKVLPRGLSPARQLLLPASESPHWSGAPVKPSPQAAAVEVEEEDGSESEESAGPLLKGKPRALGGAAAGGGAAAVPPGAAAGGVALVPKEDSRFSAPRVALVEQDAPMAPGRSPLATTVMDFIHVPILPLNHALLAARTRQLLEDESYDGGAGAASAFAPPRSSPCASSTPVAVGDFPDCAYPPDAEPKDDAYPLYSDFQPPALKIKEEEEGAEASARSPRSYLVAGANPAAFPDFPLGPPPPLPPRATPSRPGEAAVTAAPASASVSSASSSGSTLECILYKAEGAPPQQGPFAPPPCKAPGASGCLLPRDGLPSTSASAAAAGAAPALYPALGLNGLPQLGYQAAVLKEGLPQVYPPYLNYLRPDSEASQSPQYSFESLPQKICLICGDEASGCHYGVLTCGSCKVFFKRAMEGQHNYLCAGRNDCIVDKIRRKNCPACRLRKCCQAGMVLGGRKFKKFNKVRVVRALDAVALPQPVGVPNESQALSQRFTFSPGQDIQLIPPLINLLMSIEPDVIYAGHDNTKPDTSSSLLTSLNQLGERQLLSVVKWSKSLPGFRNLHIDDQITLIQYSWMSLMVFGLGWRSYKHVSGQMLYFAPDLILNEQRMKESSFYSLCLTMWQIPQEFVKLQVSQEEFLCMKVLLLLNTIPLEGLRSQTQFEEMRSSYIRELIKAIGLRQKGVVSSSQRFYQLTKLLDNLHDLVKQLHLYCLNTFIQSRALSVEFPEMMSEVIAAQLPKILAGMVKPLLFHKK
Chain of Thyrotropin receptor (Homo sapiens) (P16473 whole entry, looked up): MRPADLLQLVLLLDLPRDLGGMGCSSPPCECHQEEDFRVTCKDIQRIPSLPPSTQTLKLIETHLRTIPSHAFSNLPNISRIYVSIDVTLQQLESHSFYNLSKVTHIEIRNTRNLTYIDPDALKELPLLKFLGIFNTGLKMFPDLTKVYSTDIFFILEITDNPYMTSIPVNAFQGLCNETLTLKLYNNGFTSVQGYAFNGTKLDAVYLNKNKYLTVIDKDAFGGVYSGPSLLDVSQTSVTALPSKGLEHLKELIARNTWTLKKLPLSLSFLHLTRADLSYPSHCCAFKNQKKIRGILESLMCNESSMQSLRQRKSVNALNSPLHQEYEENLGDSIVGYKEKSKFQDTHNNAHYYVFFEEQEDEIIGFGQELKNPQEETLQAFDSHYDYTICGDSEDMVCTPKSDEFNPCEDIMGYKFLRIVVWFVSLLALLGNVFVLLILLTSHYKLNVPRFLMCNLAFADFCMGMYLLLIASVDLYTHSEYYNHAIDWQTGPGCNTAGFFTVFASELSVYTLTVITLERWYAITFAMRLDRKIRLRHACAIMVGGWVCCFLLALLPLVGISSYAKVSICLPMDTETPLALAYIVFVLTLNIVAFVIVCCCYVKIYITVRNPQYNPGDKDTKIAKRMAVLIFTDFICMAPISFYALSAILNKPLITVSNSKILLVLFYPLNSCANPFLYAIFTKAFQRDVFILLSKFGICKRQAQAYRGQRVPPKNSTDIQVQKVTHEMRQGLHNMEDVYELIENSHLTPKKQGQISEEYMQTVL

COCCOCCOCCOC
inactive: [1] | [2] | [3] | [4] | [5] | [6] | [7] | [8] | [9] | [10] | [11] | [12] | [13] | [14] | [15] | [16]

CCCCC(CC)C(=O)OC(C)C (stereo not drawn)
inactive: [1] | [2] | [3] | [4] | [5] | [6] | [8] | [9] | [10] | [11] | [12] | [13] | [14] | [15] | [16]

c1ccccc1
inactive: [1] | [17] | [18] | [2] | [4] | [5] | [6] | [7] | [8] | [9] | [10] | [11] | [12] | [13] | [14] | [15] | [16]

CC(C)=CC(C)(C)C
inactive: [1] | [17] | [18] | [2] | [3] | [4] | [5] | [8] | [9] | [10] | [11] | [12] | [13] | [14] | [15]

NC(Cc1c[nH]c2ccccc12)C(=O)O (stereo not drawn)
inactive: [1] | [17] | [18] | [2] | [3] | [4] | [5] | [7] | [8] | [9] | [10] | [11] | [12] | [13] | [14] | [15] | [16]

COc1ccc(N=Nc2cc(C)c(N=Nc3ccc(S(=O)(=O)O)cc3)cc2OC)cc1
active: [2] 27.3 µM | [14] 54.5 µM | [16] 30.6 µM
inactive: [1] | [17] | [3] | [5] | [7] | [8] | [9] | [10] | [11] | [13] | [15]

CCCCCC1CCCC(=O)O1 (stereo not drawn)
inactive: [1] | [17] | [18] | [2] | [5] | [7] | [8] | [9] | [10] | [11] | [12] | [13] | [14] | [15] | [16]

CCOC(=O)CCc1ccccc1
inactive: [1] | [17] | [18] | [2] | [4] | [6] | [7] | [8] | [9] | [12] | [13] | [14] | [15] | [16]
